# Measured values published in PubChem BioAssay (NCI).
# Compounds without any hit were thinned out: in the full panel of roughly 83,000, 20% have a hit.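 The endpoint reported here, percent growth, reads 100 for growth as untreated, 0 for no net growth and -100 for all cells dead.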 Values without a mark were called inactive. Activity calls are given as the source filed them. The calls were made as follows: active = growth percent below 10; inactive = the rest.
# Key:
# Assay in all cases: NCI-60 one-dose screen, 48 h (100 = growth as untreated, 0 = no growth, -100 = all killed)
# Conditions in all cases: 10 µM unless noted
# T-47D breast = test system: T-47D breast
# BT-549 breast = test system: BT-549 breast
# MDA-MB-435 melanoma = test system: MDA-MB-435 melanoma
# SW-620 colon = test system: SW-620 colon
# MCF7 breast = test system: MCF7 breast
# HCT-116 colon = test system: HCT-116 colon
# HCC-2998 colon = test system: HCC-2998 colon
# KM12 colon = test system: KM12 colon
Compound,growth (T-47D breast),growth (BT-549 breast),growth (MDA-MB-435 melanoma),growth (SW-620 colon),growth (MCF7 breast),growth (HCT-116 colon),growth (HCC-2998 colon),growth (KM12 colon)
CCOc1ccc(NC(=O)c2ccccc2-c2ccccc2C(=O)O)cc1,103%,108%,104%,107%,97.4%,103%,103%,110%
COC(=O)[C@]12CC[C@@H](C)[C@H](C)[C@@H]1C1=CC[C@@H]3[C@@]4(C)C=C(O)C(=O)C(C)=C4CC[C@@]3(C)[C@]1(C)CC2,5.51% (active),69.1%,49%,27.9%,17.2%,18.1%,9.96% (active),30.3%
CC(=O)OC(C)COc1ccc(-c2ccccc2)cc1 (stereo not given),88.6%,98.6%,98.6%,100%,103%,81.2%,104%,98.8%
CCCCCCCC(=O)SCC/C=C/[C@@H]1CC(=O)NCc2cccc(n2)CN(Cc2ccc3ccccc3c2)CC(=O)N[C@@H](C(C)C)C(=O)O1,44.5%,88.1%,37.4%,76.8%,26.5%,5.36% (active),49.5%,38.8%
COc1cc2c(cc1OC)C(=O)/C(=C/c1cc(-c3ccc4c(c3)OCO4)n[nH]1)C2,-4.12% (active),-47.8% (active),17.3%,-84.9% (active),0.343% (active),-61% (active),89.3%,-82.3% (active)
CC1(C)[C@@H](O)CC[C@]2(C)[C@H]3CC[C@@H]4[C@H]5[C@H](C(=O)/C=C/c6ccc(C(F)(F)F)cc6)CC[C@]5(CO)CC[C@@]4(C)[C@]3(C)CC[C@@H]12,34.1%,60%,42.5%,44.5%,32.3%,15.3%,77.2%,68.7%
COc1ccc2c(c1)C(Br)=C(CCO)C2c1ccccc1 (stereo not given),54.3%,87.7%,91.8%,73.2%,58.8%,57.3%,49.3%,42.8%
N#C/C(=C\c1ccc(-c2ccc(Cl)cc2)o1)c1nc(-c2ccco2)cs1,-27.1% (active),103%,101%,98.5%,14.5%,101%,46.3%,67.3%
CC(=O)NC1=C(C#N)C(c2ccccc2Cl)c2c(ccc3ccccc23)O1 (stereo not given),62.5%,50%,-11.2% (active),43%,42.1%,47.5%,85.4%,51.2%
OCC1OC(n2cnc3c(Cl)ncnc32)CC1O (stereo not given),92.1%,114%,104%,98.7%,95.2%,94.1%,108%,107%
NC1=NN=C2N(N)C(=O)c3cnn(-c4ccccc4)c3N2c2nc(-c3ccccc3)cc(-c3ccccc3)c21,71.1%,108%,108%,104%,65.5%,93.7%,107%,103%
COc1ccc(-n2c(/C=C/c3ccc(O)c(OC)c3)cc(/C=C/c3ccc(O)c(OC)c3)nc2=O)cc1,51.8%,30.9%,29.6%,29.8%,19.7%,21.1%,94.9%,42%
O=c1[nH]ncc(Br)c1Br,46.3%,83.2%,64.3%,-80.3% (active),23%,15.2%,54%,45.8%
CC1(C)C(=O)/C(=C\c2ccccn2)C[C@]2(C)[C@H]3CC[C@@H]4[C@@H](C(=O)/C=C/c5ccccn5)CC[C@@]4(C)[C@]3(C)CC[C@@H]12,3.15% (active),-13.6% (active),4.49% (active),0.595% (active),12%,-69.6% (active),-79.7% (active),-76.2% (active)
CCOc1ccc(NC(=O)c2ccoc2COc2ccccc2)cc1,108%,109%,103%,104%,95.9%,93.6%,109%,98.8%
CCSc1ncnc2c1ncn2C1OC(CO)C(O)C1O (stereo not given),29.1%,49%,24%,28.4%,19.2%,12%,8.16% (active),11.8%
C=C1C(=O)O[C@H]2[C@H]1CC/C(COC(=O)NCc1cc3ccccc3[nH]1)=C\CC[C@@]1(C)O[C@@H]21,-43.1% (active),-24.2% (active),2.87% (active),-37.8% (active),0.667% (active),-81.9% (active),98.3%,81%
N#CCCCCCn1c2ccccc2c2c3[nH]c(=O)[nH]c(=O)c3c3c4ccccc4n(CCCCCC#N)c3c21,22.9%,32%,36.8%,61.4%,45.3%,28.2%,53.8%,23.8%
CCOC(=O)c1ccc2c(c1)[n+](=O)c(C(=O)C1CCCS1)c(C(F)(F)F)n2[O-] (stereo not given),-70.5% (active),-93.4% (active),-80.5% (active),-82.4% (active),-68.1% (active),-96.2% (active),-89% (active),-90.4% (active)
Cc1cc(N2CCCC2)nc(N(CCNc2ccnc3cc(Cl)ccc23)Cc2ccco2)n1,12.4%,22.3%,44%,25.5%,17.9%,-50.9% (active),76.6%,50%
C/C(=N\NC(=O)C(C)SC(C)C(=O)N/N=C(\C)c1cccnc1)c1cccnc1 (stereo not given),104%,106%,106%,96.9%,95.7%,110%,106%,107%
C=COCCCCCCCCCCCCCCCCCC,114%,103%,114%,104%,104%,103%,99.3%,92.8%
CCCNc1nc(N(C)O)nc(N(C)O)n1,28.2%,68.5%,51.2%,38.1%,15.6%,5.06% (active),24.5%,41.5%
O=C1OC(c2ccc(Cl)c(Cl)c2)=C/C1=C/c1cccc([N+](=O)[O-])c1,96.7%,111%,104%,102%,101%,86.5%,103%,104%
CCCCC[C@H]1CC=C2C(=O)C(Cl)=C[C@@H]2CC=CCCCC(=O)O[C@@H](CCCCC)CC=C2C(=O)C(Cl)=C[C@@H]2CC=CCCCC(=O)O[C@@H](CCCCC)CC=C2C(=O)C(Cl)=C[C@@H]2CC=CCCCC(=O)O1,61% [8 µM],67.6% [8 µM],25.1% [8 µM],16.5% [8 µM],29.9% [8 µM],11.4% [8 µM],99.1% [8 µM],91.2% [8 µM]
CC(=O)O[C@H]1CC[C@]2(C)[C@H]3C(=O)C=C4[C@@H]5C[C@](C)(C(=O)N6CCCNCC6)CC[C@]5(C)CC[C@@]4(C)[C@]3(C)CC[C@H]2C1(C)C,-49.6% (active),86.9%,-14.9% (active),-88.7% (active),-88.7% (active),-95.3% (active),11.2%,13.4%
Cc1csc(Nc2nc(-c3ccc(Cl)cc3)nc(C(Cl)(Cl)Cl)n2)n1,61.6%,97.1%,89.3%,78.6%,59.4%,79.1%,70%,79.6%
CC(C)(C)c1ccc(OCCCCCCCN2CCNCC2)cc1,6.54% (active),69.7%,50.8%,-31.9% (active),-20.1% (active),-1.04% (active),-4.86% (active),36.1%
N#Cc1cnc2cc(OC[C@@H](O)CO)c(NC(=O)C3CCCC3)cc2c1Nc1ccc(OCc2cccc(F)c2)c(Cl)c1,-15.1% (active),-72.8% (active),20.3%,15.8%,-68.1% (active),-32.2% (active),-65.2% (active),45%
COC(=O)C(N)CSC(c1ccccc1)(c1ccccc1)c1ccccc1 (stereo not given),23.9%,54.6%,-58.7% (active),21.1%,13.1%,15.7%,12.9%,17.6%
